SMILES strings stand for the structures.

From ChEMBL document CHEMBL1961873, “Compounds: GSK PKIS; Assays: Nanosyn kinase panel” (2012) come the findings set out here.

The target of assay [1] is T1, Inhibitor of nuclear factor kappa-B kinase subunit epsilon (Homo sapiens) (UniProt Q14164).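 Further: reported values are averaged percent inhibition figures against human IKKε.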
T1 sequence (whole entry): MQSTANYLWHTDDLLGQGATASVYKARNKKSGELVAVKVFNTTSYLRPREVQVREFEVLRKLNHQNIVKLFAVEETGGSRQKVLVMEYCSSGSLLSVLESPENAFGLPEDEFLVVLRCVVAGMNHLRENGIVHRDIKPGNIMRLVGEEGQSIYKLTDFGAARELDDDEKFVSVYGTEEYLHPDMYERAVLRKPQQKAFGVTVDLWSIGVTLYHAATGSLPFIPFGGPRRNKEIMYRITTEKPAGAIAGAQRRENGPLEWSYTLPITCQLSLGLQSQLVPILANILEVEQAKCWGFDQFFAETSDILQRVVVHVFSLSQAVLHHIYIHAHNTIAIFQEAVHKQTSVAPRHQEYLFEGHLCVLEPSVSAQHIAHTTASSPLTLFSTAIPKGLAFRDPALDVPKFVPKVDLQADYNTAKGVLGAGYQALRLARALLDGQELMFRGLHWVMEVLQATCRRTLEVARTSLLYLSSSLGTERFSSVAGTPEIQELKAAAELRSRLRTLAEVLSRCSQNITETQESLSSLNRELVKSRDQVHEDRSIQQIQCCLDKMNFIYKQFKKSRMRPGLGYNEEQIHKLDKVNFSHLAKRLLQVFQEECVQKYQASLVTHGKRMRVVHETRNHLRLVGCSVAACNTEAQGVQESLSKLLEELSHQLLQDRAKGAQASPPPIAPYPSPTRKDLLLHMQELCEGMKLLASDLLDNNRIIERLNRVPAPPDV
Conditions: at 1 µM.

The target of assay [2] is T2, Serine/threonine-protein kinase Nek1 (Homo sapiens) (UniProt Q96PY6).
T2 sequence (whole entry): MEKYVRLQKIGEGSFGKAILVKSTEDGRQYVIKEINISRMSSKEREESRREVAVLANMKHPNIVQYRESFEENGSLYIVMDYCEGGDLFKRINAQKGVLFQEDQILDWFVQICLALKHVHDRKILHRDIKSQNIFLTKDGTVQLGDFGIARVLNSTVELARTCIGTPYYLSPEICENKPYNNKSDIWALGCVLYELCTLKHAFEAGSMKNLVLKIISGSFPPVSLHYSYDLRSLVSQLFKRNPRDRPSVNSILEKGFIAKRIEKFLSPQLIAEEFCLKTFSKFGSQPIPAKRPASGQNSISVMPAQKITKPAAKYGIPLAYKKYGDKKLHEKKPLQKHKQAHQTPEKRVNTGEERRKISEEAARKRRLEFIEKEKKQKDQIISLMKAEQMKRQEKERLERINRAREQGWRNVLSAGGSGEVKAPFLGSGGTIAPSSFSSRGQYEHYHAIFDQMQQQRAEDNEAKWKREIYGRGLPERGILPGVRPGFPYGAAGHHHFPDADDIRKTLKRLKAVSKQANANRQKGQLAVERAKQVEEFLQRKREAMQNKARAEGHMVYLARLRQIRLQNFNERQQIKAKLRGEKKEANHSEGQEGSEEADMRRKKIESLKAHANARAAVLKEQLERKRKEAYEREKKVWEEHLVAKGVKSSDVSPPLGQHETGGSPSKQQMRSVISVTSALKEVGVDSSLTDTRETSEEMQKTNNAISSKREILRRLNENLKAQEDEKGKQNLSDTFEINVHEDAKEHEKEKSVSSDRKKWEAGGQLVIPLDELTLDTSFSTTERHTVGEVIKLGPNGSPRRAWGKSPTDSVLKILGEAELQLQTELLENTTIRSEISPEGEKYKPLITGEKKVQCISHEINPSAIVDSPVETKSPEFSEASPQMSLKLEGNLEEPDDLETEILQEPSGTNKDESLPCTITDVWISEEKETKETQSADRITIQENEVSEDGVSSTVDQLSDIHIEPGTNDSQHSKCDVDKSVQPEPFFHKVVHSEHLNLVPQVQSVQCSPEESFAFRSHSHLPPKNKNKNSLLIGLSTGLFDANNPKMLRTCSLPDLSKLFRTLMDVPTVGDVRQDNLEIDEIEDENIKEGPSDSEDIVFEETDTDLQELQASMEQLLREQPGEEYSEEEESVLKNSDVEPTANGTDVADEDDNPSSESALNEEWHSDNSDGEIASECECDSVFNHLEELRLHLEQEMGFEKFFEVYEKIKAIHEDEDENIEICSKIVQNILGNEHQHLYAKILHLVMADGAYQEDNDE
Conditions: at 0.1 µM.

For assay [3], the target named is T2, Serine/threonine-protein kinase Nek1 (Homo sapiens). The settings on record: at 1 µM.
For assay [4], the target named is T3, Serine/threonine-protein kinase Nek2 (Homo sapiens) (UniProt P51955).
T3 sequence (whole entry): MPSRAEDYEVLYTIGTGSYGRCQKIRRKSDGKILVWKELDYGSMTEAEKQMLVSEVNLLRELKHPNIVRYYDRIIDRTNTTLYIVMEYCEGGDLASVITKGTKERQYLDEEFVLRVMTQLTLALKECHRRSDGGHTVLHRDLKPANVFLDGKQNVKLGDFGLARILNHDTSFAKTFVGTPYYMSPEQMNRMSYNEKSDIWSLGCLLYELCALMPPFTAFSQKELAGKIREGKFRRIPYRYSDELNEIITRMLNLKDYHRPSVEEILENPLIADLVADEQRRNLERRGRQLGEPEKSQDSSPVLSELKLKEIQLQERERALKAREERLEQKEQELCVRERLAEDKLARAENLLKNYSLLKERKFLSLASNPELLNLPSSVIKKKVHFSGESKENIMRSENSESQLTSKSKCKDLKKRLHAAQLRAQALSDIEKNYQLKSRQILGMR
The settings on record: at 0.1 µM.

Assay [5] addresses T3, Serine/threonine-protein kinase Nek2 (Homo sapiens). The settings on record: at 1 µM.
For assay [6], the target named is Serine/threonine-protein kinase Nek6 (Homo sapiens) (UniProt Q9HC98). The settings on record: at 0.1 µM.
Serine/threonine-protein kinase Nek6 (Homo sapiens), sequence (Q9HC98 whole entry): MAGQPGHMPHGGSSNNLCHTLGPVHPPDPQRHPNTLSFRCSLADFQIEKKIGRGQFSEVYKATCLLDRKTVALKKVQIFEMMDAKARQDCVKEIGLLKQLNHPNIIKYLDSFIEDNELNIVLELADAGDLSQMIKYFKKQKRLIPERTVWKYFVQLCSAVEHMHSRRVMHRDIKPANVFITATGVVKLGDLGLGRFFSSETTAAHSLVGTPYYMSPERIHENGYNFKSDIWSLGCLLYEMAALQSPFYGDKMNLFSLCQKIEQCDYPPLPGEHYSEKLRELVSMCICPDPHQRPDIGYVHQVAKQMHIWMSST
Assay [7] has the same target. Conditions: at 1 µM.
In assay [8] the target is Serine/threonine-protein kinase Nek7 (Homo sapiens) (UniProt Q8TDX7). The settings on record: at 0.1 µM.
Serine/threonine-protein kinase Nek7 (Homo sapiens), sequence (Q8TDX7 whole entry, looked up): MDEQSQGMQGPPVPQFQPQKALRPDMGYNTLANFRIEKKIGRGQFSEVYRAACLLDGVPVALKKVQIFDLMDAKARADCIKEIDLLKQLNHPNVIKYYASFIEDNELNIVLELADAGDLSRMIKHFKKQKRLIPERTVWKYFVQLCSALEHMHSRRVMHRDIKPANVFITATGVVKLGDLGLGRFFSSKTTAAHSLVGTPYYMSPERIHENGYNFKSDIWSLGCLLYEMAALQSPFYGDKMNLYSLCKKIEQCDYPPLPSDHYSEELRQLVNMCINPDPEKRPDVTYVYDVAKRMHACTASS
For assay [9] the target is unchanged. The settings on record: at 1 µM.
Assay [10] concerns the target T4, Serine/threonine-protein kinase Nek9 (Homo sapiens) (UniProt Q8TD19).
T4 sequence (whole entry): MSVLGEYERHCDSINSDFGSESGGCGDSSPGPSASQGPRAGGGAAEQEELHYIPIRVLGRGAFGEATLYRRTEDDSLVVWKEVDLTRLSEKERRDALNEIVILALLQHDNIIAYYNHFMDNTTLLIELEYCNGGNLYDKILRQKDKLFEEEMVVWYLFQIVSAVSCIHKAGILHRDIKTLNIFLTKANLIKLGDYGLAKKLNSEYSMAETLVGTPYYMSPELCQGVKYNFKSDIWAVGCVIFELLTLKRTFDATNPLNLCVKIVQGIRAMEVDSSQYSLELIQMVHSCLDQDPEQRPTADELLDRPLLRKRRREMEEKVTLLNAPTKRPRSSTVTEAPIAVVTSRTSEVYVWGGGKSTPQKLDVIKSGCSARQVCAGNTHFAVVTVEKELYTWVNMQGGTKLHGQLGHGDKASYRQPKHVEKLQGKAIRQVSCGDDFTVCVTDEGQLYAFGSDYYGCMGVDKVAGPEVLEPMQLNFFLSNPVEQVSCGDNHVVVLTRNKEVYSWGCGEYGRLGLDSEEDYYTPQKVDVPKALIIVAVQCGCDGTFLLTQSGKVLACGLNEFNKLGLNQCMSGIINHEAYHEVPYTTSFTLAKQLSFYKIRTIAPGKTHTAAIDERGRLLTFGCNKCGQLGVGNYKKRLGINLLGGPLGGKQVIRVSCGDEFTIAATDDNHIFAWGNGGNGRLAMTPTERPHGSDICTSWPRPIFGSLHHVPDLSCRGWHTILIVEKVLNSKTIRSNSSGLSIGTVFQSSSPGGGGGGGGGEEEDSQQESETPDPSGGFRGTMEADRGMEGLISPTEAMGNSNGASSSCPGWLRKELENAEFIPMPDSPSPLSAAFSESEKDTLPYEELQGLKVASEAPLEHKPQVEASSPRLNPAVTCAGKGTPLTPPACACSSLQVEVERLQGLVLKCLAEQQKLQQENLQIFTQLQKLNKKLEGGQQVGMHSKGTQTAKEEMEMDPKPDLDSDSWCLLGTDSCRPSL
Conditions: at 0.1 µM.

For assay [11], the target named is T4, Serine/threonine-protein kinase Nek9 (Homo sapiens). Conditions: at 1 µM.
Assay [12] deals with Serine/threonine-protein kinase PLK1 (Homo sapiens) (UniProt P53350). The settings on record: at 0.1 µM.
Serine/threonine-protein kinase PLK1 (Homo sapiens), sequence (P53350 whole entry): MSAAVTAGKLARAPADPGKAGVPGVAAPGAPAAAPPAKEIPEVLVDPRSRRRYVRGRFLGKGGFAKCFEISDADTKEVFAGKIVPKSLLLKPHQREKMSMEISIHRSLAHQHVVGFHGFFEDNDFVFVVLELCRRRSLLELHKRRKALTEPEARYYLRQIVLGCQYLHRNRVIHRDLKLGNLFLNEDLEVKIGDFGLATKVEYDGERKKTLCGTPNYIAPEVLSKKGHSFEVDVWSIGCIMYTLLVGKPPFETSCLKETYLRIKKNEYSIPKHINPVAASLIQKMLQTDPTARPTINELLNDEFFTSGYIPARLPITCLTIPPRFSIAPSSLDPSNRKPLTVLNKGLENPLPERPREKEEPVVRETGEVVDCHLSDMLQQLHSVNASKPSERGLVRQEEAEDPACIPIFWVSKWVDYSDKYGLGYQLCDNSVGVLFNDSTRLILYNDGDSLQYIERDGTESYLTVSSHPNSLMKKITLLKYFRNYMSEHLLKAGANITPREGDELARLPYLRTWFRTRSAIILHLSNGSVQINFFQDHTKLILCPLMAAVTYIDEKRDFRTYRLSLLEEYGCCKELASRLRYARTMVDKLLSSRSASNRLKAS
Assay [13] has the same target. Conditions: at 1 µM.
Assay [14] addresses T5, Dual specificity protein kinase TTK (Homo sapiens) (UniProt P33981).
T5 sequence (whole entry): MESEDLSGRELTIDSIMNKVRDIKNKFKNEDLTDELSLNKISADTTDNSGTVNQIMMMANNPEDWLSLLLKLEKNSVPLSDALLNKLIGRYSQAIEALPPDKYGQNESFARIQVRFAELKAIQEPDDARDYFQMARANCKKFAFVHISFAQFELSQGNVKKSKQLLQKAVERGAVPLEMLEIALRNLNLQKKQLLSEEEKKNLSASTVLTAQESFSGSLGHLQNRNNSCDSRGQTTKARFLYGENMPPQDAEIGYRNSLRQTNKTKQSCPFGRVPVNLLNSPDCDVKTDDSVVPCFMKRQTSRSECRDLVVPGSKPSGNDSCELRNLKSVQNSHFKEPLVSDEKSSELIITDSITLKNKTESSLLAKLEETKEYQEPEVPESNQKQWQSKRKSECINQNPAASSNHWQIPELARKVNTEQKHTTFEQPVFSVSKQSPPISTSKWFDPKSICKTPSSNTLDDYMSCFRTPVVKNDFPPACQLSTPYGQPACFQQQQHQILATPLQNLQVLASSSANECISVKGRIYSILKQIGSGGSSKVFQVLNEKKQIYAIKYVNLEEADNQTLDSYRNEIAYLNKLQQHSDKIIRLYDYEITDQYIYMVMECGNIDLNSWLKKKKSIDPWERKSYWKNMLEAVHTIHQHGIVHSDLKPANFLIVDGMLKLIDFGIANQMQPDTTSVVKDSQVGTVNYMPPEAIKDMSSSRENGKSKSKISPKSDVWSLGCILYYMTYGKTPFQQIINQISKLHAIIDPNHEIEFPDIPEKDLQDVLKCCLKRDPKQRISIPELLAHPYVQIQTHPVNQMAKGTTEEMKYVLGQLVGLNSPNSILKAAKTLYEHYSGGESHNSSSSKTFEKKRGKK
The settings on record: at 0.1 µM.

Assay [15] deals with T6, Receptor-type tyrosine-protein kinase FLT3 (Homo sapiens), P36888 [D835Y].
T6 sequence (whole entry): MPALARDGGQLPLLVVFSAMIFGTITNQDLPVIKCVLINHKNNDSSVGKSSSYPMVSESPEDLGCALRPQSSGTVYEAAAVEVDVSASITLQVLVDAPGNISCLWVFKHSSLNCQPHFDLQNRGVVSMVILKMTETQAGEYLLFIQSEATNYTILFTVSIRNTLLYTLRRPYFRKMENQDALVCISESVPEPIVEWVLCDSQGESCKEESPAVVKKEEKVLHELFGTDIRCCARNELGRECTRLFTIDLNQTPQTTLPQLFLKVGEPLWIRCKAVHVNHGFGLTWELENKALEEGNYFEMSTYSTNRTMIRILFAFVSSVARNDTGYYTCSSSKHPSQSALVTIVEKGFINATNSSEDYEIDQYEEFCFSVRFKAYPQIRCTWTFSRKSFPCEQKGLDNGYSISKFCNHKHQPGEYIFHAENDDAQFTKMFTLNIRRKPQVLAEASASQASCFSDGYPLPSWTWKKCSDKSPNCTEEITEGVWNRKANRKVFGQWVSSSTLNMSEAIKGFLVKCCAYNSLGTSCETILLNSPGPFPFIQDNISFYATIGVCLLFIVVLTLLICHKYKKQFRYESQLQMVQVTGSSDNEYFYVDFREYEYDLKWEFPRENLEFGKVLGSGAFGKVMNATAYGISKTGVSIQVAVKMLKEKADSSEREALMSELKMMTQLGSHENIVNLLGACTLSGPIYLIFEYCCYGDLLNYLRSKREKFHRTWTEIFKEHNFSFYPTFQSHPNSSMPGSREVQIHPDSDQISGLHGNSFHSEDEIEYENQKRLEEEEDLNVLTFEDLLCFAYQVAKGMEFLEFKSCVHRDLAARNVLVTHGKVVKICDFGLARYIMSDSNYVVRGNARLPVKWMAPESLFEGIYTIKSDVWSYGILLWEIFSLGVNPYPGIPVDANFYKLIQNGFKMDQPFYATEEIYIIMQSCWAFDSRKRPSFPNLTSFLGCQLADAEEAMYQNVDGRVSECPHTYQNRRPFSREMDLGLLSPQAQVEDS
Conditions: at 1 µM.

Assay [16] addresses Vascular endothelial growth factor receptor 3 (Homo sapiens) (UniProt P35916). Conditions: at 0.1 µM.
Assay [17] shares this target. The settings on record: at 1 µM.
In assay [18] the target is Macrophage colony-stimulating factor 1 receptor (Homo sapiens) (UniProt P07333). The settings on record: at 0.1 µM.
Macrophage colony-stimulating factor 1 receptor (Homo sapiens), sequence (P07333 whole entry): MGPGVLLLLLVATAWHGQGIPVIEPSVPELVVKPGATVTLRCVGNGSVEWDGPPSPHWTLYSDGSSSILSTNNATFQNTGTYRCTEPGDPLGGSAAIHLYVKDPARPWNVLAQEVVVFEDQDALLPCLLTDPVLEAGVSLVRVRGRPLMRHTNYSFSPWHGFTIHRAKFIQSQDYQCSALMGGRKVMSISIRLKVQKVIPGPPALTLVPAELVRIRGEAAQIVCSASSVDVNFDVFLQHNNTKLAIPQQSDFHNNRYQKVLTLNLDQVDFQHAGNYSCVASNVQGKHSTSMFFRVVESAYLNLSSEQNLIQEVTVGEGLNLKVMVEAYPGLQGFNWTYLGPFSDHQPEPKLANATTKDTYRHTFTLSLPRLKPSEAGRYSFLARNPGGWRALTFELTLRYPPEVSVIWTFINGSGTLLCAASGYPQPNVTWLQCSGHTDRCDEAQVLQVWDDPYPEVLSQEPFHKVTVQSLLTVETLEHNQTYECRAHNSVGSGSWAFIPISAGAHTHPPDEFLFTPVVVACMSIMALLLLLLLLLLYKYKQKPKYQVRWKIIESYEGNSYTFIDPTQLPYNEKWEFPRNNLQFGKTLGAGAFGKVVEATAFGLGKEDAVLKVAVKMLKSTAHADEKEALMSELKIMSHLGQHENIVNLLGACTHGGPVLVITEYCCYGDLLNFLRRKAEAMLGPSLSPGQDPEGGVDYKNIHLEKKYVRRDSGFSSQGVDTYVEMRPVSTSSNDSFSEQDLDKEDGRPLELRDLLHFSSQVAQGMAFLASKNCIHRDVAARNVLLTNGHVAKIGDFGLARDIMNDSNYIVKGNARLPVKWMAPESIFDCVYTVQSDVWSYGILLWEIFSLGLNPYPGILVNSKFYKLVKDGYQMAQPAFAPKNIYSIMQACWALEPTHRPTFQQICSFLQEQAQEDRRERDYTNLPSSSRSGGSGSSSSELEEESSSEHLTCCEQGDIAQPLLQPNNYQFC
The target is the same in assay [19]. The settings on record: at 1 µM.
Assay [20] deals with Tyrosine-protein kinase Fyn (Homo sapiens) (UniProt P06241). The settings on record: at 0.1 µM.
Tyrosine-protein kinase Fyn (Homo sapiens), sequence (P06241 2-537 limits assumed): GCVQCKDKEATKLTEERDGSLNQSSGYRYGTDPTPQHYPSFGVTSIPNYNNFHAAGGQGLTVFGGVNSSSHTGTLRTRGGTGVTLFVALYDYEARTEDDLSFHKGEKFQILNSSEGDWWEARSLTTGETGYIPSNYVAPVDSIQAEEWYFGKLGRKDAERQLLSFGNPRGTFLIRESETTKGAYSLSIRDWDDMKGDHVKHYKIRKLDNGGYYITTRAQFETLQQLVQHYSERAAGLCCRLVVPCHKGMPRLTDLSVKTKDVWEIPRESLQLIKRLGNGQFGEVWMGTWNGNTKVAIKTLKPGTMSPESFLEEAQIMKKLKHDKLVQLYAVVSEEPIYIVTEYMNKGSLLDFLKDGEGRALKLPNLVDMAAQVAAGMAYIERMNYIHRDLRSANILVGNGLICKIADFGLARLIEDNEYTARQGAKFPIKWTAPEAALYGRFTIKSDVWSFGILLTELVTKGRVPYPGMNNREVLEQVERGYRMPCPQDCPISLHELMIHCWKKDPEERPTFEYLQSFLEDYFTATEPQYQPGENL

Vascular endothelial growth factor receptor 3 (Homo sapiens), sequence (P35916 whole entry): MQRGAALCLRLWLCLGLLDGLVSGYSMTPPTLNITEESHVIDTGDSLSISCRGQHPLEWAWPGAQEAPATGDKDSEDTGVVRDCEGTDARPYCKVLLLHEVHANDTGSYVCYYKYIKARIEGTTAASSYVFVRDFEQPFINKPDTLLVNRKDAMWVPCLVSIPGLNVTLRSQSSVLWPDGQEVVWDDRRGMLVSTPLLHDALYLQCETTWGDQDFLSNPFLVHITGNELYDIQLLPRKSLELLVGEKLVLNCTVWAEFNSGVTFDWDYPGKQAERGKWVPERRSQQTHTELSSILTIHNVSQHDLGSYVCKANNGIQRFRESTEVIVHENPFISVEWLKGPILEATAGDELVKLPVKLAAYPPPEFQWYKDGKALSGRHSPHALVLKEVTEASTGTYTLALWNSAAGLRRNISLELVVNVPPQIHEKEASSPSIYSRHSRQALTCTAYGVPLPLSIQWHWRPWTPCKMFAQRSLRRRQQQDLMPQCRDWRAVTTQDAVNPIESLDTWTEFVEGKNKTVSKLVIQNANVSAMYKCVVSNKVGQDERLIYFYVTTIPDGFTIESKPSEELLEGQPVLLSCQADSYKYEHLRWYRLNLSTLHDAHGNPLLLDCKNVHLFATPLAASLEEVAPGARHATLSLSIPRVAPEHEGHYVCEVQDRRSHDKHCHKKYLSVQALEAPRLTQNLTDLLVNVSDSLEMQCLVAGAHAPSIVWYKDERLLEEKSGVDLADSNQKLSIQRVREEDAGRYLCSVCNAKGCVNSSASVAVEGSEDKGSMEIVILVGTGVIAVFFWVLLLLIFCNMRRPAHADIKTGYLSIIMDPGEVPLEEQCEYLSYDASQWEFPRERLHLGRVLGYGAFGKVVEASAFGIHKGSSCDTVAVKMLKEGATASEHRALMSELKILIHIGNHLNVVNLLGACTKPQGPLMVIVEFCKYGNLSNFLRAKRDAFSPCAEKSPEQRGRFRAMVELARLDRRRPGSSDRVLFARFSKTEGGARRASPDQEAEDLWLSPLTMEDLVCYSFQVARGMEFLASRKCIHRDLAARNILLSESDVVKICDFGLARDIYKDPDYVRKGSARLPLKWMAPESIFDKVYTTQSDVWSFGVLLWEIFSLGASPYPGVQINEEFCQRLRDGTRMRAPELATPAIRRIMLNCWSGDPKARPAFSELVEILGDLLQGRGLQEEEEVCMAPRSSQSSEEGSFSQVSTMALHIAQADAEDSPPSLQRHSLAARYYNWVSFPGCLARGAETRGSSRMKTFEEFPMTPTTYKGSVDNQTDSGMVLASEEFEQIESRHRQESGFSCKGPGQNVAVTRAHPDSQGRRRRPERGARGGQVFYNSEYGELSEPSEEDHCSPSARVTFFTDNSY

What is called inhibition is the drop in the measured response relative to a control, in per cent. For `CCS(=O)(=O)c1ccc(OC)c(Nc2ncc(-c3cccc(OC)c3)o2)c1`, the inhibition was 4.13% in assay [1]; 0.44% in [2]; 1.45% in assay [3]; 2.73% in [4]; 2.94% in assay [5]; -1.47% in assay [6]. Besides, the inhibition was determined as 0.87% in assay [7]; 2.84% in assay [8]; 2.42% in assay [9]; 4.19% in assay [10]; 4.07% in [11]; 4.39% in assay [12]. Also, the inhibition in assay [13] came to 1.04%; in assay [14], 2.75%; in assay [15], 78.5%; in assay [16], 27.6%; in assay [17] it was 77.8%; in assay [18] it was 26.4%. Moreover, the figures for the inhibition in assay [19] and in assay [20] were 71.9% and 27.6%, respectively.
